# Measurements: PubChem BioAssay
# Values joined by “and” are separate entries in the source; they are usually repeats but may differ in a detail not shown here. Equal values may be shown once. Active and inactive are the calls of the source. Unless noted, no stated cut-off is given here; in the data, active means inhibition above about 80%; inactive means the rest.
# Legend:
# F380Y = test: modulators of BK channel variants, profiling panel, selectivity assay, cell-based, U2OS BacMam, thallium flux, beta subunits (AID 1259406;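 active means thallium flux through the channel raised or lowered by more than 3 SD from vehicle-only wells, actives on both sides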;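 further: initial slope of Thallos dye fluorescence rise after thallium is added; log ratio against the mean of 0.3% DMSO vehicle wells on the same plate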); details: at 30 µM
# F380Y/beta1 = test: as above; details: at 30 µM
# [1] = UWB1.289 ovarian carcinoma cell growth inhibition, synergistic combos for chromothripsis tumors, BGB or cisplatin combos (AID 1671456); details: UWB1.289 ovarian carcinoma cells, stronger effect = higher value;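 further: cells exposed to compound for four days; 0% = vehicle DMSO and 100% = killing by high DMSO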
# [2] = LFS_MB_2R medulloblastoma cell growth inhibition, synergistic combos for chromothripsis tumors, cisplatin combos (AID 1671457); details: LFS_MB_2R medulloblastoma cells, stronger effect = higher value;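 further: cells exposed to compound for four days before readout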
# [3] = MDA-MB-436 breast carcinoma cell growth inhibition, synergistic combos for chromothripsis tumors, BGB or cisplatin combos (AID 1671458; call rule not given here;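 further: cells exposed for 96 hours; 0% = vehicle DMSO and 100% = killing by high DMSO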); details: MDA-MB-436 breast carcinoma growth inhibition, drug combinations, stronger effect = higher value
# [4] = UWB1.289_BRCA1 ovarian cancer growth, cell-based, BGB or cisplatin combinations (AID 1671459); details: UWB1.289 BRCA1 ovarian carcinoma, drug combinations, stronger effect = higher value
# [5] = human astrocyte viability loss, single and combined drugs, cytotoxicity control for chromothriptic childhood tumor combination screen, cell-based, BGB or cisplatin IC20 combos (AID 1671460); details: Human astrocytes, drug combinations, stronger effect = higher value;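 further: cells exposed to compounds for 96 hours before viability readout; 0% = vehicle and 100% = killing control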
# [6] = growth inhibition of BT084 medulloblastoma cells, cell-based, ICGC_MB145, cisplatin and BGB IC40 combos (AID 1671461); details: drug combinations, stronger effect = higher value;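 further: cells exposed to drugs for 96 hours; 0% = vehicle DMSO and 100% = high DMSO full killing control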
# [7] = growth inhibition of RCMB18 medulloblastoma cells, cell-based, cisplatin and BGB IC40 combos (AID 1671462); details: stronger effect = higher value;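 further: cells exposed to compound for four days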
# [8] = growth inhibition of CRL1545 osteosarcoma cells, cell-based, cisplatin and BGB IC20 combos (AID 1671464); details: stronger effect = higher value;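 further: cells exposed to compound for 96 hours before readout; 0% = vehicle DMSO and 100% = high DMSO killing control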
# [9] = measured here: inhibition with BGB combination, at 0.05 µM
# [10] = measured here: inhibition with cisplatin combination, at 0.05 µM
# [11] = measured here: combination with cisplatin, at 0.5 µM
# [12] = measured here: combination with cisplatin, at 5 µM
# [13] = measured here: BGB combination, at 0.5 µM
# [14] = measured here: BGB combination, at 5 µM
# [15] = measured here: cisplatin combination, at 0.5 µM
# [16] = measured here: cisplatin combination, at 5 µM
# [17] = BGB combination, concentration series, at 5 µM
# [18] = cisplatin combination, concentration series, at 5 µM
# [19] = measured here: combo with BGB IC20, at 0.5 µM
# [20] = measured here: combo with cisplatin IC20, at 0.5 µM
# [21] = cisplatin combination, at 0.5 µM
# [22] = measured here: BGB IC40 combination 0.05 uM, at 0.05 µM
# [23] = measured here: BGB IC40 combination, at 0.05 µM
# [24] = measured here: with BGB IC20 combination, at 0.5 µM
# [25] = measured here: with cisplatin IC20 combination, at 0.5 µM
structure (smiles),measurement,setting,value
CC(C(=O)O)c1ccc(CC2CCCC2=O)cc1 (stereo not given),log fold change Tl+ flux,F380Y,-0.0107 (inactive)
same,log fold change Tl+ flux,F380Y/beta1,-0.0699 (inactive)
Cc1oncc1C(=O)Nc1ccc(C(F)(F)F)cc1,inhibition,[1]; at 0.5 µM,4.13% (inactive)
same,inhibition,[1]; [9],-13.1%
same,inhibition,[1]; [10],-27.7%
same,inhibition,[2]; at 0.5 µM,-14.8% (inactive)
same,inhibition,[2]; [11],-17.8%
same,inhibition,[2]; [12],30.1%
same,inhibition,[3]; at 0.5 µM,3.93% (inactive)
same,inhibition,[3]; [13],12.3%
same,inhibition,[3]; [14],48.9%
same,inhibition,[3]; [15],-7.42%
same,inhibition,[3]; [16],42.4%
same,inhibition,[4]; [17],74.1%
same,inhibition,[4]; at 0.5 µM,6.99% (inactive)
same,inhibition,[4]; [18],66.1%
same,inhibition,[5]; at 0.5 µM,23.1% (inactive)
same,inhibition,[5]; [19],15.1%
same,inhibition,[5]; [20],28.3%
same,inhibition,[6]; at 0.5 µM,5.65% (inactive)
same,inhibition,[6]; [21],-5.97%
same,inhibition,"[6]; cisplatin combination, at 5 µM",60.5%
same,inhibition,[6]; [22],32%
same,inhibition,"[6]; single agent, at 5 µM",51.2%
same,inhibition,[7]; at 0.5 µM,-7.24% (inactive)
same,inhibition,"[7]; cisplatin combo, at 5 µM",23.6%
same,inhibition,[7]; [23],-20.4%
same,inhibition,[7]; [11],-2.75%
same,inhibition,"[7]; single agent, at 5 µM",34.1%
same,inhibition,[8]; at 0.5 µM,-17.2% (inactive)
same,inhibition,[8]; [24],-12.4%
same,inhibition,[8]; [25],-21.5%
same,inhibition,"[8]; single agent, at 0.05 µM",-28.9%
same,inhibition,"[8]; single agent, at 5 µM",28.1%
O=c1c(O)c(-c2ccc(O)c(O)c2)oc2cc(O)cc(O)c12,inhibition,[1]; at 0.5 µM,-3.55% (inactive)
same,inhibition,[1]; [9],-4.11%
same,inhibition,[1]; [10],-12.6%
same,inhibition,[2]; at 0.5 µM,0.78% (inactive)
same,inhibition,[2]; [11],12%
same,inhibition,[2]; [12],15.1%
same,inhibition,[3]; at 0.5 µM,0.09% (inactive)
same,inhibition,[3]; [13],-0.722%
same,inhibition,[3]; [14],15.2%
same,inhibition,[3]; [15],-5.24%
same,inhibition,[3]; [16],12.3%
same,inhibition,[4]; [17],2.88%
same,inhibition,[4]; at 0.5 µM,-10.1% (inactive)
same,inhibition,[4]; [18],11.4%
same,inhibition,[5]; at 0.5 µM,-9.12% (inactive)
same,inhibition,[5]; [19],-6.54%
same,inhibition,[5]; [20],-19%
same,inhibition,[6]; at 0.5 µM,11.1% (inactive)
same,inhibition,[6]; [21],-4.44%
same,inhibition,"[6]; cisplatin combination, at 5 µM",-18.7%
same,inhibition,[6]; [22],37.6%
same,inhibition,"[6]; single agent, at 5 µM",-1.38%
same,inhibition,[7]; at 0.5 µM,8.96% (inactive)
same,inhibition,"[7]; cisplatin combo, at 5 µM",-16.5%
same,inhibition,[7]; [23],7.33%
same,inhibition,[7]; [11],6.44%
same,inhibition,"[7]; single agent, at 5 µM",2.31%
same,inhibition,[8]; at 0.5 µM,-39.9% (inactive)
same,inhibition,[8]; [24],-11.9%
same,inhibition,[8]; [25],-53.9%
same,inhibition,"[8]; single agent, at 0.05 µM",57.4%
same,inhibition,"[8]; single agent, at 5 µM",8.34%
CN1CCC(=C2c3ccccc3C=Cc3ccccc32)CC1,log fold change Tl+ flux,F380Y,0.15 (active)
same,log fold change Tl+ flux,F380Y/beta1,-0.0427 (inactive)
Nc1nc(F)nc2c1ncn2[C@@H]1O[C@H](CO)[C@@H](O)[C@@H]1O,log fold change Tl+ flux,F380Y,0.0242 (inactive)
same,log fold change Tl+ flux,F380Y/beta1,-0.00658 (inactive)
Nc1nc2c(ncn2CCC(CO)CO)c(=O)[nH]1,inhibition,[1]; at 0.5 µM,-12.6% (inactive) and 3.48% (inactive)
same,inhibition,[1]; [9],-7.99% and -7.52%
same,inhibition,[1]; [10],-19.6% and -12.5%
same,inhibition,[2]; at 0.5 µM,-3.59% (inactive) and -17% (inactive)
same,inhibition,[2]; [11],-6.24% and -17.7%
same,inhibition,[2]; [12],9.1% and -63%
same,inhibition,[3]; at 0.5 µM,-1.2% (inactive) and -23.3% (inactive)
same,inhibition,[3]; [13],8.81% and -18.4%
same,inhibition,[3]; [14],4.8% and -29%
same,inhibition,[3]; [15],-6.71% and -45.8%
same,inhibition,[3]; [16],5.49% and -36%
same,inhibition,[4]; [17],-16.8% and -15.8%
same,inhibition,[4]; at 0.5 µM,-10.2% (inactive) and 1.59% (inactive)
same,inhibition,[4]; [18],4.16% and 10.4%
same,inhibition,[5]; at 0.5 µM,6.25% (inactive) and 7.18% (inactive)
same,inhibition,[5]; [19],34.9% and 5.65%
same,inhibition,[5]; [20],-9.35% and -4.75%
same,inhibition,[6]; at 0.5 µM,8.52% (inactive) and -29.3% (inactive)
same,inhibition,[6]; [21],-11.9% and -14.8%
same,inhibition,"[6]; cisplatin combination, at 5 µM",-3.68% and -10.8%
same,inhibition,[6]; [22],45.4% and 1.15%
same,inhibition,"[6]; single agent, at 5 µM",-12.8% and -18.7%
same,inhibition,[7]; at 0.5 µM,0.33% (inactive) and -16.2% (inactive)
same,inhibition,"[7]; cisplatin combo, at 5 µM",3.43% and -89.1%
same,inhibition,[7]; [23],3.48% and 8.53%
same,inhibition,[7]; [11],-3.27% and -9.97%
same,inhibition,"[7]; single agent, at 5 µM",-16.9% and 37.5%
same,inhibition,[8]; at 0.5 µM,-5.94% (inactive) and 9.73% (inactive)
same,inhibition,[8]; [24],-31% and 11.5%
same,inhibition,[8]; [25],6.57% and 6.77%
